# DT40 TDP1 no CPT – qHTS for Inhibitors of human tyrosyl-DNA phosphodiesterase 1 (TDP1): qHTS in cells in absence of CPT | DT40 Tdp1-/- hTDP1 cells, no CPT, ATP luminescence, 48 h | Potency, µM (highest dose often 46.2 µM), for the others: at the top dose activity change, negative = growth inhibition, actives largely listed as inhibitors | 420,000 tested, 15% active | AID 686978, 2013; note: potency is the fitted concentration of half-maximal effect; % is set by controls: 0 for no effect and ±100 for the full control effect; nearly all actives have a fitted effect of over 55% in size
#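 Cells were dispensed at 400 per well, compounds added by pin tool, plates incubated ≥48 hr at 37 °C, then CellTiter-Glo added for 30 min at room temperature before luminescence reading. Line: DT40 Tdp1-/- complemented with hTDP1; camptothecin omitted.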
# DRD3 agonist – agonists of human D3 dopamine receptor; P35462; max activation, %; 410,000 tested, 0.58% active; D3R DiscoveRx beta-arrestin cells, luminescence, 90 min; in the data active = max activation above about 30%; note: 0% is about no effect
#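 Cells at 1500/well, incubated overnight, then treated with pinned compounds (dopamine as control) for 90 min at 37 degrees C. DiscoveRx reagent added for 30 - 60 minutes at room temperature; luminescence read.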
# IL-1B inflam inh – blocks inflammasome-driven IL-1 beta release | AID 743279 | 360,000 tested, 4.7% active | activity change, % at 57.5 µM | THP-1 LPS/ATP IL-1B secretion, AlphaLISA, 16 h; active compounds read low; in the data active = activity change below about -50%; inconclusive = mostly about -30% to -49%; note: % is set by controls: 0 for no effect and ±100 for the full control effect
#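 THP-1 cells pretreated 1 hr with compounds (up to 57.5 uM final), then stimulated with LPS (250 ng/mL final) plus ATP (1.25 mM final); secreted IL-1B measured by AlphaLISA after 16 hr, decreased signal indicating inhibition.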
# TDP1 cell CPT – growth inhibition of DT40 Tdp1-/-;hTDP1 cells with camptothecin (screen for TDP1 inhibitors) | chicken DT40 Tdp1-/-;hTDP1 cells + 20 nM CPT, ATP luminescence, 48 h | Potency, µM (top dose mostly 46.2 µM), for the others: top-dose activity change, negative = growth inhibition, usual class: inhibitors | 420,000 tested, 12% active | AID 686979; note: potency is the fitted concentration of half-maximal effect; % is set by controls: 0 for no effect and ±100 for the full control effect; nearly all actives have a fitted effect of over 55% in size
#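 Cell growth measured by CellTiter-Glo luminescence after a minimum 48 h, 37 C compound exposure with 20 nM CPT in Tdp1-knockout DT40 cells stably expressing hTDP1, seeded 400/well; qHTS titration format.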
# ClpP mod – qHTS Assay for Activators of ClpP. ATP-dependent Clp protease proteolytic subunit (Bacillus subtilis (strain 168)), P80244. Potency, µM (highest dose often 57.5 µM), without a hit: at the top dose activity change, negative = active. 340,000 tested, 1.9% active. purified B. subtilis ClpP, FRET peptide cleavage, 20 min. AID 651965, 2013; active = well fitted falling curve with a large enough effect; inconclusive = small, poorly fitted or top-dose-only effect; inactive = no such curve, though single readings can be large or run the other way; note: potency is the fitted concentration of half-maximal effect; the source files actives as falling curves though it sought activators and does not explain the sign; nearly all actives have a fitted effect of over 65% in size
#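 Purified B. subtilis ClpP, 10 microg/mL final in Tris/HCl pH8 with KCl, BSA, glycerol and Tween-20, cleaved an Abz/nitrotyrosine-quenched decapeptide. Fluorescence (ex 320, em 430) was read at 0 and 20 min at room temperature. Delta was normalized to 5.8 microM ADEP and DMSO/no-enzyme controls.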
# DRD3 antagonist – antagonists of human D3 dopamine receptor; 360,000 tested, 2.5% active; AID 652054; D3R cells, DiscoveRx beta-arrestin luminescence, antagonist mode; active compounds read low; max response, negative = inhibition, %; in the data active = max response below about -50%; inconclusive = no clear call, values can overlap the other calls; note: % is set by controls: 0 for no effect and ±100 for the full control effect
#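 Cells plated overnight at 1500 cells/well, then exposed to library compounds with dopamine controls for 90 minutes at 37 degrees C. DiscoveRx reagent added for 30–60 minutes at room temperature; luminescence read, quantitative HTS format.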
# Numbers without * were called inactive; ? = inconclusive; . = not tested or not shown. Shown are actives, neighbours in structure and some others; about 21% of the full set was active somewhere. Unless noted, calls come from the whole dose curve; as a rule, active = well fitted inhibition curve with a large enough effect; inconclusive = small, poorly fitted or top-dose-only effect; inactive = flat fitted curve, though single readings scatter.
SMILES,DT40 TDP1 no CPT,DRD3 agonist,IL-1B inflam inh,TDP1 cell CPT,ClpP mod,DRD3 antagonist
Cc1ccc(SCc2cn3c(C)cc(C)nc3n2)cc1,-19%,7,-6,-5%,.,4
CCc1nn2c(=O)cc(COC(=O)c3ccc(NC(=O)c4cccs4)cc3)nc2s1,6.5µM*,1,.,6.5µM*,-18%,.
Cc1ccc(C(=O)Nc2cccc(Oc3ccccc3)c2)o1,?,-5,-26,18µM*,0%,17
CCOC(=O)C(=O)N(C)c1c(CC)nc2c(OCc3cccc(Cl)c3)cccn12,?,-12,18,16µM*,0%,-12
Cc1cc(C(=O)CCl)c(C)n1-c1cccc(S(=O)(=O)N2CCOCC2)c1,2.3µM*,1,-102*,1.3µM*,.,6
CCCCN(C(=S)SC)C1CCS(=O)(=O)C1 (centres undefined),-17%,-4,.,9%,.,-11
Brc1cc2c(cc1Br)OCCOCCOCCOCCO2,10µM*,-11,0,15µM*,.,-12
CCCCNC(=S)N/N=C/c1ccccc1F,15µM*,-2,-6,?,?,-1
C=CCC1Cc2c(cccc2[N+](=O)[O-])C(CC=C)N1 (centres undefined),7%,41*,17,7%,0%,8
N[C@@H](C(=O)O)[C@@H](CC(=O)O)c1ccc(Cl)cc1,-24%,.,.,7%,.,.
COc1ccc(S(=O)(=O)n2nc(-c3ccco3)nc2NCc2ccc(C(C)C)cc2)cc1,23µM*,-1,.,18µM*,0%,.
CC(=O)C1(C)CCC2C3C=C(C)C4=CC(=O)CCC4(C)C3CCC21C (centres undefined),23µM*,12,-73*,18µM*,-2%,22
COc1cccc(-n2cc(C(=O)Nc3cccc(C(F)(F)F)c3)c3ccccc3c2=O)c1,?,-3,.,16µM*,?,.
c1ccc(-c2noc(-c3ccc4c(c3)OCO4)n2)nc1,5.2µM*,4,6,5.2µM*,0%,-16
CCOc1ccccc1NC(=O)Cn1c(=O)oc2cc(S(=O)(=O)NCc3ccccc3)ccc21,?,2,.,13µM*,-3%,.
CCCn1cc(S(=O)(=O)CC(=O)NC2CCCCC2)c2ccccc21,-21%,-25,5,-22%,0%,-66*
CCC(C)c1ccc(S(=O)(=O)N2CCN(C(=O)COc3ccc4c(C)cc(=O)oc4c3)CC2)cc1 (centres undefined),15µM*,6,-13,?,?,-6
C[C@@H]1ON(C)[C@H]2C[C@H]3c4[nH]c5ccc(-c6ccc7c(c6)OCO7)cc5c4CCN3C[C@@H]12,21µM*,-5,-20,?,4%,-8
Cc1cccc(C)c1NC(=O)C(c1ccccc1)N1CCN(c2ccc(F)cc2)CC1 (centres undefined),-23%,-12,7,?,-4%,5
CCCOc1cccc(-c2nnc(NC(=O)c3ccco3)s2)c1,21µM*,-2,10,?,-13%,2
O=C(Cc1cccs1)NCc1ccc(Cl)cc1Cl,-13%,5,-7,-1%,.,-17
COc1cccc(C2CC(=O)Nc3c2c(=O)n(C)c(=O)n3C)c1OC (centres undefined),-9%,-9,-26,-2%,-2%,-16
CCc1cc(-c2n[nH]c(C)c2-c2nc(C)cs2)c(O)cc1OC,-28%,1,-78*,0%,.,7
OCc1cccc[n+]1Cc1ccccc1,0%,4,16,4%,-13%,-1
Nc1nc2ccccc2n1C(=O)CCc1ccccc1,18µM*,0,4,?,1%,-9
SMILES,DT40 TDP1 no CPT,DRD3 agonist,IL-1B inflam inh,TDP1 cell CPT,ClpP mod,DRD3 antagonist
CCN(CC)CCCNC(=O)c1cc(-c2ccccc2)c(N2CCCCC2)s1,15µM*,-40,-10,?,17%,?
O=C(NNC(=O)c1cc(-c2ccc(Cl)c(Cl)c2)nc2ccccc12)Nc1ccccc1,?,-9,?,15µM*,2%,0
S=c1[nH]nc(-c2ccncc2)n1/N=C/c1cn(-c2ccccc2)nc1-c1ccccc1,?,10,75,?,0%,4
Cn1ccc2c(-c3ccc4c(c3)OCCO4)cc3c(c21)C1CCC3O1 (centres undefined),-30%,2,11,2%,4%,3
Cc1ccccc1C1C=C(c2ccc(Cl)cc2)Nc2nnnn21 (centres undefined),?,-9,.,-28%,-2%,.
O=C(Cc1ccccc1)NNC(=O)Nc1ccc(Cl)c(Cl)c1,21µM*,-6,0,16µM*,.,0
Cc1ccc(N2C(=O)CSC23C(=O)Nc2ccccc23)cc1 (centres undefined),-14%,4,0,-4%,1%,0
COc1ccc(NC(=O)C2=C(C)Nc3nc(CCCO)nn3C2c2ccc(OC)c(OC)c2)cc1 (centres undefined),-10%,1,0,12%,.,-3
Cc1cc(C)cc(-n2ccnc2SCC(=O)Nc2cccc3ccccc23)c1,18µM*,-8,.,21µM*,-3%,.
O=S(=O)(Nc1ccc(-n2cnnn2)cc1)c1cccs1,-13%,1,7,-2%,0%,2
Cc1ccccc1-c1coc2cc(O)ccc2c1=O,?,6,1,?,28µM*,2
CCOC(=O)c1c(-c2ccccc2)csc1NC(=O)c1cc(-c2ccc(C)c(F)c2)on1,-4%,2,.,4%,13%,.
O=C(NC1CCCCC1)c1cccc2c1C(=O)c1ccc(-c3ccc(OC(F)(F)F)cc3)cc1S2(=O)=O,9.2µM*,-20,11,9.2µM*,-3%,7
COc1ccc(S(=O)(=O)N(Cc2ccccc2)Cc2nc(-c3ccccc3)no2)cc1,18µM*,5,-16,15µM*,1%,13
CCOc1ccc(/C=N/NC(=O)c2ccc(Cn3cc([N+](=O)[O-])cn3)o2)cc1,-23%,3,-4,-20%,-3%,16
COc1ccc(-n2cc(-c3ccc4c(c3)OCO4)n(CC(=O)Nc3cccc(C)c3)c2=O)cc1,?,-11,.,23µM*,?,.
